# Experimental data taken from PubChem BioAssay (NCATS).
# Unmarked numbers belong to inactive results. Records with an inconclusive call do not appear. Active and inactive are the calls of the source. Calls follow the shape of the dose curve; as a rule, active = well fitted curve in the direction sought with a large enough effect; inconclusive = small, poorly fitted or top-dose-only effect, or another doubt; inactive = no such curve, though single readings can be large; an effect the other way counts as inactive or inconclusive.
# Test system: not listed separately
# Experiment: MultiTox-Fluor Cytotoxicity Assay - LYMP1-002 - Live Cells (AID 955);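 also: cells exposed to compound for 16 hours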; also: potency is read from the fitted curve at half-maximal effect; as to viability change, negative = cytotoxic: % is scaled to controls: 0 for no effect and ±100 for the full control effect
# Details: LYMP1-002 lymphoblastoid live-cell protease fluorescence viability; series mostly up to 46.1 µM; viability change, negative = cytotoxic: at the top concentration
# Outline: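 Human lymphoblastoid LYMP1-002 cells, 2500/well, treated 16 h at 37 C in complete medium. Live-cell protease activity via GF-AFC fluorescence (Ex/Em 405/510) after 60 min reagent incubation; AC50 from Hill fits.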
Compound,Potency,"viability change, negative = cytotoxic [%]"
CC(=O)Oc1ccccc1C(=O)Nc1ncc([N+](=O)[O-])s1,25.1 µM (active),
N[C@@H](Cc1ccc(N(CCCl)CCCl)cc1)C(=O)O,,-9.54
Clc1ccc(COC(Cn2ccnc2)c2ccc(Cl)cc2Cl)cc1 (configuration not stated),,-23.6

# Biological target: Alpha-galactosidase (Coffea arabica) (UniProt Q42656)
# Sequence (Q42656 whole entry, looked up): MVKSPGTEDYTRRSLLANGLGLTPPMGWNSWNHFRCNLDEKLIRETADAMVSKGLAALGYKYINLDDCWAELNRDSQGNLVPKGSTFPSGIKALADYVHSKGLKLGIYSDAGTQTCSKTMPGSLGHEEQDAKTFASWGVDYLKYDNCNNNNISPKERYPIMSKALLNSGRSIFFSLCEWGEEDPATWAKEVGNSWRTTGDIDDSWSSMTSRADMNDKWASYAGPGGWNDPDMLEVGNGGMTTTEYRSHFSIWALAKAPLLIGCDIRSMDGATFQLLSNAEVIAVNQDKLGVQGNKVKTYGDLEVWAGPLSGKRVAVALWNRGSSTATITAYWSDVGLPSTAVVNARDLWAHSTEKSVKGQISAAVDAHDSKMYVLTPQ
# Experiment: Counterscreen for Glucocerebrosidase Inhibitors: qHTS Assay for Coffee Bean alpha-Galactosidase at pH 4.5 (AID 957);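 also: plate controls were enzyme alone for no effect and no enzyme for full effect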
# Details: purified coffee bean alpha-galactosidase, fluorogenic substrate; series mostly up to 76.9 µM; activity change, negative = inhibition: at the top concentration
# Outline: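 Coffee bean enzyme (2 nM) with 80 uM 4-methylumbelliferyl alpha-D-galactopyranoside in 50 mM citric acid, 0.005% Tween-20, pH 4.5, 20 min at room temperature; compounds 0.7 nM–77 uM. Stopped at pH 10, fluorescence 365/440 nm; AC50 from Hill fits.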
Compound,"activity change, negative = inhibition [%]",outcome
Nc1nc2c(ncn2COCCO)c(=O)[nH]1,1.55,
Nc1nnc(-c2cccc(Cl)c2Cl)c(N)n1,3.28,
NC12CC3CC(CC(C3)C1)C2,2.81,
O=c1[nH]cc(F)c(=O)[nH]1,0.37,
NC(=O)NO,3.22,
O=NN(CCCl)C(=O)NCCCl,1.71,
NNc1nncc2ccccc12,0.127,
CC(=O)Nc1nnc(S(N)(=O)=O)s1,2.16,
Cc1cnc(C(=O)NCCc2ccc(S(=O)(=O)NC(=O)NC3CCCCC3)cc2)cn1,0.815,
CN(C)CCC=C1c2ccccc2CCc2ccccc21,-4.09,
Nc1nc(N)c2nc(-c3ccccc3)c(N)nc2n1,114,
CC(C)[N+](C)(CCOC(=O)C1c2ccccc2Oc2ccccc21)C(C)C,-0.902,
CN(C)CCCN1c2ccccc2CCc2ccc(Cl)cc21,-5.04,
Cc1oncc1C(=O)Nc1ccc(C(F)(F)F)cc1,3.58,
Cc1[nH]c(=O)c(C#N)cc1-c1ccncc1,2.19,
CN(C)CCCN1c2ccccc2Sc2ccc(Cl)cc21,-6.46,
CN(C)c1nc(N(C)C)nc(N(C)C)n1,-0.867,
O=C(CCCN1CCC(O)(c2ccc(Cl)cc2)CC1)c1ccc(F)cc1,-1.98,
Cc1nc2n(c(=O)c1CCN1CCC(c3noc4cc(F)ccc34)CC1)CCCC2,0.568,
NC(=O)OCC(COC(N)=O)c1ccccc1,-1.43,
CN1CCN(C2=Nc3cc(Cl)ccc3Nc3ccccc32)CC1,-1.37,
O=c1c(O)c(-c2ccc(O)c(O)c2)oc2cc(O)cc(O)c12,0.726,
OCCN1CCN(CCCN2c3ccccc3Sc3ccc(Cl)cc32)CC1,0.188,
NS(=O)(=O)c1cc2c(cc1Cl)NC=NS2(=O)=O,-2.1,
N[C@@H]1CONC1=O,,inactive
NC[C@H](O)c1ccc(O)c(O)c1,,inactive
CC(C)(C)NC(=O)[C@H]1CC[C@H]2[C@@H]3CC[C@H]4NC(=O)C=C[C@]4(C)[C@H]3CC[C@]12C,-1.81,
Nc1ncn([C@@H]2O[C@H](CO)[C@@H](O)[C@H]2O)c(=O)n1,-0.98,

# Test system: not listed separately
# Experiment: MultiTox-Fluor Cytotoxicity Assay - LYMP1-003 - Dead Cells (AID 961);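 also: cells exposed to compound for 16 h at 37 °C; nearly all actives have a fitted effect of over 70% in size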; also: potency is read from the fitted curve at half-maximal effect;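 as to cytotoxicity (dead cells): 0% = DMSO and 100% = tetraoctylammonium bromide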
# Details: LYMP1-003 lymphoblastoid cells, dead-cell protease fluorescence; series mostly up to 92.2 µM; cytotoxicity (dead cells): at the top concentration
# Outline: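 Acute toxicity is scored as increased dead-cell protease activity in human lymphoblastoid LYMP1-003 cells after 16 h compound exposure in complete culture medium. Activity is normalized to DMSO basal and 15 uM tetraoctylammonium bromide as full response.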
Compound,Potency,cytotoxicity (dead cells) [%]
CC(=O)Oc1ccccc1C(=O)Nc1ncc([N+](=O)[O-])s1,39.8 µM (active),
N[C@@H](Cc1ccc(N(CCCl)CCCl)cc1)C(=O)O,,-9.7
Clc1ccc(COC(Cn2ccnc2)c2ccc(Cl)cc2Cl)cc1 (configuration not stated),63.1 µM (active),

# Test system: not listed separately
# Experiment: MultiTox-Fluor Cytotoxicity Assay - LYMP1-003 - Live Cells (AID 962);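 also: cells exposed to compound for 16 hours at 37 °C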; also: potency is read from the fitted curve at half-maximal effect;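 as to activity change, negative = fewer live cells: 0% = DMSO only and full loss = 92 µM tetraoctylammonium bromide; cytotoxic hits lower the live-cell protease signal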
# Details: LYMP1-003 lymphoblastoid cells, MultiTox-Fluor live-cell protease fluorescence; series mostly up to 92.2 µM; activity change, negative = fewer live cells: at the top concentration
# Outline: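 LYMP1-003 lymphoblastoid cells, 2500/well in complete medium, treated 16 h at 37 C; live-cell protease cleavage of GF-AFC read by fluorescence (Ex/Em 405/510) after 60 min reagent; AC50 from Hill fits of concentration-response.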
Compound,Potency,"activity change, negative = fewer live cells [%]"
CC(=O)Oc1ccccc1C(=O)Nc1ncc([N+](=O)[O-])s1,39.8 µM (active),
N[C@@H](Cc1ccc(N(CCCl)CCCl)cc1)C(=O)O,,-1.57
Clc1ccc(COC(Cn2ccnc2)c2ccc(Cl)cc2Cl)cc1 (configuration not stated),,-18.7
